Laboratory results published in PubChem BioAssay (NCATS).
Records with an inconclusive call do not appear. A number with no mark means an inactive call. Activity calls are given as the source filed them. Calls come from the whole dose curve. Peptide text beside a SMILES is read from it. * marks the point of attachment. Cbz = O=C(OCc1ccccc1)*; CH2Cl = ClC*

assay: Confirmatory qHTS for activators (rescue) of SARS-CoV-2 Cytopathic Effect (CPE) (AID 1508606); conditions: Vero E6 SARS-CoV-2 CPE rescue, viability luminescence; series mostly up to 20 µM; CPE rescue (activation): at the top concentration; note: nearly all actives have a fitted effect of over 70% in size; for CPE rescue (activation): 0% is about no effect
Potency is the fitted concentration of half-maximal effect.

| Compound | Potency | CPE rescue (activation) |
| --- | --- | --- |
| CCN(CC)CCCS(=O)(=O)N[C@H](CCc1ccccc1)c1nc(Cc2ccc(Br)cc2)no1 | 11200 nM (active) | – |
| C/C1=C\CCC2=CC(OC2=O)C(C)(C)/C=C/C1=O (centres undefined) | 10000 nM (active) | – |
| Fc1ccc2c(CCNCc3cccc(OCC(F)(F)C(F)F)c3)c[nH]c2c1 | 10000 nM (active) | – |
| O=C1Nc2nc(-c3c(O)cccc3OCC3CC3)cc([C@@H]3CCCNC3)c2CO1 | 11200 nM (active) | – |
| CN(C)CCN(Cc1ccc(-c2ccc(CNCCc3ccccc3)cc2)cc1)C(=O)CCC1CCCC1 | – | -14.6% |
| Cc1cc(C)c(CNC(=O)c2cc(-c3ccc(N4CCN(C)CC4)nc3)cc3c2c(C)cn3C(C)C)c(=O)[nH]1 | 10000 nM (active) | – |
| C[C@@H]1O[C@@H](O[C@@H]2[C@@H](O)[C@H](O[C@@H]3[C@@H](O)[C@@H](O)[C@H](O[C@H]4[C@H](OC(=O)[C@]56CCC(C)(C)C[C@H]5C5=CCC7[C@@]8(C)C[C@H](O)[C@H](O[C@@H]9O[C@@H](C)[C@H](O)[C@@H](O)[C@H]9O)[C@@](C)(CO)C8CC[C@@]7(C)[C@]5(C)C[C@H]6O)O[C@H](C)[C@H](O)[C@@H]4O)O[C@H]3C)OC[C@H]2O)[C@H](O)[C@H](O)[C@H]1O (some centres undefined) | 602 nM (active) | – |
| CCC(CC)COC(=O)[C@H](C)N[P@](=O)(OC[C@H]1O[C@@](C#N)(c2ccc3c(N)ncnn23)[C@H](O)[C@@H]1O)Oc1ccccc1 | 10000 nM (active) | – |
| CCCC[C@@H](C=O)NC(=O)[C@H](CC(C)C)NC(=O)OCc1ccccc1 | 355 nM (active) | – |
| CC1OC2OC3C(OCC(O)C3O)OC(=O)C34CCC(C)(C)CC3C3=CCC5C6(C)CC(O)C(OC7OC(CO)C(O)C(O)C7OC7OCC(OC(=O)CC(C)(O)CC(=O)OC1C(OC1OCC(O)C(O)C1O)C2O)C(O)C7O)C(C)(CO)C6CCC5(C)C3(C)CC4O (centres undefined) | – | -12.1% [at 10 µM] |
| CC(C)C[C@H](NC(=O)CNC(=O)OCc1ccccc1)C(=O)N[C@@H](Cc1ccccc1)C(=O)CCl (Cbz-Gly-Leu-Phe-CH2Cl) | 1000 nM (active) | – |
| C[C@H](NC(=O)[C@H](Cc1ccccc1)NC(=O)OCc1ccccc1)C(=O)CF | 126 nM (active) | – |
| CN1CCN(c2ccc(C(=O)Nc3n[nH]c4ccc(Cc5cc(F)cc(F)c5)cc34)c(NC3CCOCC3)c2)CC1 | – | -17.6% |
| CC#C[C@@H](CC(=O)O)c1ccc(OCc2cccc(-c3ccc(C(F)(F)F)cc3)c2)cc1 | 11200 nM (active) | – |
| Cc1ncc(NC(=O)c2ccc(CN3CCN(C)CC3)c(C(F)(F)F)c2)cc1Nc1nccc(-c2cccnc2)n1 | 10000 nM (active) | – |
| CNCc1ccc(-c2cc(-c3nc(-c4ccc(S(=O)(=O)C(C)C)cc4)cnc3N)on2)cc1 | 1780 nM (active) | – |
| CC1CCN(C(c2ccc(F)cc2)c2ccc(C(C)C(=O)O)cc2-c2ccc(C(F)(F)F)cc2)CC1 (centres undefined) | – | -11.1% |
| O=C(NCc1ccccc1)[C@H](Cc1ccccc1)NC(=O)[C@H]1O[C@@H]1C(=O)NCCc1ccc(O)cc1 | 141 nM (active) | – |
| COc1cc2nc(N3CCCCC3)nc(NC3CCN(C)CC3)c2cc1OC | 3550 nM (active) | – |
| Cc1ccc(NCCN(C)CCNc2ccnc3cc(Cl)ccc23)c2c(=O)c3ccccc3sc12 | – | -8.78% [at 10 µM] |
| CC[C@H](NC(=O)[C@H](CS(=O)(=O)CC1CC1)N[C@@H](c1ccc(F)cc1)C(F)(F)F)C(=O)C(=O)NC1CC1 | 112 nM (active) | – |
| CC1=CC2OC3CC(O)[C@@](C)(C34CO4)[C@@]2(C)C(O)C1=O (some centres undefined) | – | 18% [at 40 µM] |
| O=C1c2ccccc2-c2nc3nnnn3nc21 (tested in a mixture with another compound) | – | -16.1% |
| CCCCCCCCC(=O)N[C@H](CN1CCCC1)[C@H](O)c1ccc2c(c1)OCCO2 | 8910 nM (active) | – |
| Cc1cc2cc(Oc3ccnc(Nc4cccc(CS(=O)(=O)NCCN(C)C)c4)n3)ccc2[nH]1 | – | -4.16% |
| Cc1cccc(/C=N/Nc2cc(N3CCOCC3)nc(OCCc3ccccn3)n2)c1 | 14.2 nM (active) | – |
| CONC(=O)Nc1ccc(-c2sc3c(c2CN(C)Cc2ccccc2)c(=O)n(-c2ccccc2)c(=O)n3Cc2c(F)cccc2F)cc1 | – | 19.2% |
| CCCN1CCN(c2ccc(C(=O)NC3(C(=O)NCC#N)CCCCC3)cc2)CC1 | 1000 nM (active) | – |
| CCCCNc1ncc2c(-c3ccc(CN4CCN(C)CC4)cc3)cn(C3CCC(O)CC3)c2n1 (centres undefined) | – | -15.9% |

assay: Confirmatory qHTS to identify inhibitors of SARS-CoV-2 cell entry (AID 1645844); conditions: SARS-CoV-2 pseudotyped particle cell entry, luciferase; series mostly up to 57.2 µM; activity, negative = inhibition: at the top concentration; note: nearly all actives have a fitted effect of over 45% in size
Summary of the method: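 HEK293-ACE2 cells (Expi293F stably expressing human ACE2) were pretreated with compounds for 1 hr at 37C, then infected with MLV-based particles carrying Wuhan-Hu-1 spike (C-terminal 19-aa truncation). Luciferase luminescence read after 48 hr; normalized to spike PP (100%) and bald PP (0%).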

| Compound | Potency |
| --- | --- |
| Cc1cc(C)c(CNC(=O)c2cc(-c3ccc(N4CCN(C)CC4)nc3)cc3c2c(C)cn3C(C)C)c(=O)[nH]1 | 27100 nM (active) |
| CCCC[C@@H](C=O)NC(=O)[C@H](CC(C)C)NC(=O)OCc1ccccc1 | 1080 nM (active) |
| O=C(NCc1ccccc1)[C@H](Cc1ccccc1)NC(=O)[C@H]1O[C@@H]1C(=O)NCCc1ccc(O)cc1 | 1360 nM (active) |
| CC[C@H](NC(=O)[C@H](CS(=O)(=O)CC1CC1)N[C@@H](c1ccc(F)cc1)C(F)(F)F)C(=O)C(=O)NC1CC1 | 1080 nM (active) |
| Cc1cccc(/C=N/Nc2cc(N3CCOCC3)nc(OCCc3ccccn3)n2)c1 | 76.4 nM (active) |
